We go through five molecules from PubChem BioAssay.

The source made the active and inactive calls. Unless noted, the rule behind the calls is not given here.

Test [1] relates to Wnt5a (protein binding on small-molecule microarray). The experiment in a line: small molecules binding Wnt5a protein – biophysical, small-molecule microarray, 635/667 nm fluorescence, primary screen (AID 1142).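 Note: fluorescence read at 667 nm with signal to noise per printed feature.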 The settings on record: 635 nm fluorescence, higher = more signal.
Test [2] can be described thus: ATP-based viability of Huh7 replicon cells – cell-based, CellTiter-Glo luminescence, basal, 48 h, cytotoxicity control for HCV replication inhibitor project, primary screen (AID 1143).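 Note: Huh7 hepatoma cells carrying a hepatitis C replication reporter with no stimulus; test concentration not given here.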 Conditions: higher = more signal, called active from +8 up or from −8 down. (In general: A replicon is a self-replicating genome or part of one, used to study replication in cells.)
The nature of test [3]: Pseudomonas biofilm growth suppression – PAO1 strain, BacTiter-Glo luminescence, LB-PBS, primary screen (AID 1144). The settings on record: P. aeruginosa PAO1 biofilm, 12 h, higher = more signal.
Test [4] in a line: basal CRE-LacZ reporter activity in PC12 – cell-based, unstimulated, primary screen (AID 1145). The settings on record: no forskolin, luminescence, 4.5 h, higher = more signal, called active from +8 up or from −8 down.
The nature of test [5]: forskolin-driven CRE-LacZ activity in PC12 – cell-based, CRE-LacZ reporter, forskolin-stimulated, primary screen (AID 1146).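 Note: PC12 cells with 6xCRE LacZ reporter stimulated by forskolin 10 µM; beta-galactosidase reporter signal reflecting CREB driven transcription.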 Conditions: luminescence, 4.5 h, higher = more signal, called active from +8 up or from −8 down.
Test [6] deals with Streptavidin (Streptomyces avidinii) (UniProt P22629). Put plainly: compounds binding control protein streptavidin – biophysical, small-molecule microarray, 635/667 nm fluorescence, artefact control for SMM compound annotation, primary screen (AID 1147).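 Note: signal reflects streptavidin binding to arrayed compounds as a control protein.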 The settings on record: higher = more signal.
Test [7] is described as follows: probe aInhba binding on compound microarray – biochemical, small-molecule microarray, 635/667 nm fluorescence, primary screen (AID 1148).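 Note: score merges 667nm spot fluorescence with signal-to-noise for antibody binding to printed compounds.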 Conditions: higher = more signal.
Test [8] concerns the target Torsin-1A (Homo sapiens) (UniProt O14656). Put plainly: TOR1A wild-type binding on microarray – cell lysate, small-molecule microarray, lysate, 635/667 nm, primary screen (AID 1149). The settings on record: COS7 hTOR1A-WT lysate, 635 nm fluorescence, higher = more signal.
Test [9] shares this target. Put plainly: torsin A mutant lysate binding on microarrays – cell lysate, small-molecule microarray, COS7 lysate, 635/667 nm fluorescence, primary screen (AID 1150).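 Note: score pools 667 nm emission and signal to noise measuring lysate protein binding.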 The settings on record: COS7 hTOR1A mutant lysate, 635 nm fluorescence, higher = more signal.
In test [10] the test system is Sonic hedgehog protein (Shh). The experiment in a line: Sonic hedgehog microarray binding compounds – biochemical, small-molecule microarray, 635/667 nm fluorescence, primary screen (AID 1151).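 Note: Shh protein binding to compounds spotted on small-molecule microarray slides; score combines spot fluorescence intensity with signal-to-noise across triplicate slides.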 Conditions: 635 nm fluorescence, higher = more signal.
Test [11] can be described thus: optical density shifts of acrAB sulA E. coli – strain DRC41, OD650, 48 h, E. coli filamentation inducer project, primary screen (AID 1152).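 Note: E. coli MC1000 strain DRC41 lacking acrAB efflux pump and sulA.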 The settings on record: higher = more signal, called active from +8 up or from −8 down.
Test [12] is described as follows: probe aLefty1 binding on compound microarray – biochemical, small-molecule microarray, 635/667 nm fluorescence, primary screen (AID 1153).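 Note: score merges spot fluorescence with signal-to-noise ratio from the scanned slide images.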 The settings on record: higher = more signal.
The nature of test [13]: plasmodial surface anion channel blockers, osmotic lysis – cell-based, P. falciparum Indochina, OD700, 1 h, primary screen (AID 1154). Conditions: P. falciparum Indochina infected RBC osmotic lysis, higher = more signal, called active from +8 up or from −8 down.
Test [14] in a line: plasmodial surface anion channel blockers, osmotic lysis – cell-based, P. falciparum Indochina, OD700, 2 h, primary screen (AID 1155).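 Note: lysis reports solute entry through the parasite surface anion channel PSAC.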 The settings on record: P. falciparum Indochina infected erythrocytes, higher = more signal, called active from +8 up or from −8 down.
The nature of test [15]: changes in parasitized red cell lysis, either direction – P. falciparum Indochina, OD700, 3 h, PSAC antagonist project, primary screen (AID 1156). Conditions: P. falciparum-infected erythrocytes, osmotic lysis, higher = more signal, called active from +8 up or from −8 down.
Test [16] is described as follows: plasmodial surface anion channel blockers, osmotic lysis – cell-based, P. falciparum Indochina, OD700, 18 h, primary screen (AID 1157). Conditions: P. falciparum Indochina infected erythrocytes, osmotic lysis OD700, 18 h; higher = more signal, called active from +8 up or from −8 down.
The nature of test [17]: S6 kinase pathway phospho-S6 level changes – cell-based, A549, cytoblot, luminescence, serum-stimulated, primary screen (AID 1158).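 Note: serum-stimulated A549 lung adenocarcinoma cells; signal is phosphorylated S6 detected by cytoblot immunostaining with HRP secondary.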 Conditions: 5 h, higher = more signal.
Test [18] addresses NADPH oxidase 2 (Homo sapiens) (UniProt P04839). Put plainly: compounds shifting NOX2 Amplex Red fluorescence – cell-based, HEK293-NOX2, PMA-stimulated, NOX inhibitor project, primary screen (AID 1159). Note: test concentration not given here. Conditions: 45 min, higher = more signal, called active from +8 up or from −8 down.
For test [19], the target named is NADPH oxidase 4 (Homo sapiens) (UniProt Q9NPH5). Put plainly: compounds shifting NOX4 Amplex Red fluorescence – cell-based, HEK293-NOX4, tetracycline-induced, NOX inhibitor project, primary screen (AID 1160). The settings on record: HEK293-NOX4, Amplex Red H2O2 fluorescence, 45 min; higher = more signal, called active from +8 up or from −8 down.
The target of test [20] is NADPH oxidase 5 (Homo sapiens) (UniProt Q96PH1). Put plainly: compounds shifting NOX5 Amplex Red fluorescence – cell-based, HEK293-NOX5, NOX inhibitor project, primary screen (AID 1161). Conditions: HEK293-NOX5, ionomycin, 45 min, higher = more signal.
NADPH oxidase 5 (Homo sapiens), sequence (Q96PH1 whole entry, looked up): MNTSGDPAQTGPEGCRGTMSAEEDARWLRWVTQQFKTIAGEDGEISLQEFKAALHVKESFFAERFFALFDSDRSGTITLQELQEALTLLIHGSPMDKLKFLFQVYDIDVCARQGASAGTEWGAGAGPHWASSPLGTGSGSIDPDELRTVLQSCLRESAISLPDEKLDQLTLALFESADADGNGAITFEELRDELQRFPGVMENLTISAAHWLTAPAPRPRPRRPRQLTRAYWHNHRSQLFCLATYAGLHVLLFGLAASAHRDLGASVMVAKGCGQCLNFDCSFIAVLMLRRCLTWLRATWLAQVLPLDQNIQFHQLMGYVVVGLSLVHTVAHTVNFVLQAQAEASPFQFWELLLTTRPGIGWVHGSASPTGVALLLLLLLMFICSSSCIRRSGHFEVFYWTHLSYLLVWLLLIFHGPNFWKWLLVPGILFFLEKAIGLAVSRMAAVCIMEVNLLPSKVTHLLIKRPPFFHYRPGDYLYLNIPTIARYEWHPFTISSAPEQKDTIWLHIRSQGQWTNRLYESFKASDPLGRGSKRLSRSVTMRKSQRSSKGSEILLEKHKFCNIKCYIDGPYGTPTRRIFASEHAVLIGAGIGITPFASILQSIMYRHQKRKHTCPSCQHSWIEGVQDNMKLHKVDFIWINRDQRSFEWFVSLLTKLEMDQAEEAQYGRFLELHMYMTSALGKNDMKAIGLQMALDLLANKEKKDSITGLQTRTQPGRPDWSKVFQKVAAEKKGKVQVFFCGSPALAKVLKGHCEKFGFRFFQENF

Torsin-1A (Homo sapiens), sequence (O14656 whole entry, looked up): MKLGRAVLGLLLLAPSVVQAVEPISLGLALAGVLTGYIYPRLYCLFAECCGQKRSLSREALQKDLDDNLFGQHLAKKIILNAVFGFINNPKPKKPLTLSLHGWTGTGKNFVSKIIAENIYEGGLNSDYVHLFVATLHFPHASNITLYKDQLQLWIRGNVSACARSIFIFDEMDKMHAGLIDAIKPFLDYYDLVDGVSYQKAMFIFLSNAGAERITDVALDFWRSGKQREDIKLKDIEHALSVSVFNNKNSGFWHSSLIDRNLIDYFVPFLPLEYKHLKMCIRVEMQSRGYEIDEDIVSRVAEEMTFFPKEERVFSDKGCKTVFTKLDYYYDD
NADPH oxidase 4 (Homo sapiens), sequence (Q9NPH5 whole entry, looked up): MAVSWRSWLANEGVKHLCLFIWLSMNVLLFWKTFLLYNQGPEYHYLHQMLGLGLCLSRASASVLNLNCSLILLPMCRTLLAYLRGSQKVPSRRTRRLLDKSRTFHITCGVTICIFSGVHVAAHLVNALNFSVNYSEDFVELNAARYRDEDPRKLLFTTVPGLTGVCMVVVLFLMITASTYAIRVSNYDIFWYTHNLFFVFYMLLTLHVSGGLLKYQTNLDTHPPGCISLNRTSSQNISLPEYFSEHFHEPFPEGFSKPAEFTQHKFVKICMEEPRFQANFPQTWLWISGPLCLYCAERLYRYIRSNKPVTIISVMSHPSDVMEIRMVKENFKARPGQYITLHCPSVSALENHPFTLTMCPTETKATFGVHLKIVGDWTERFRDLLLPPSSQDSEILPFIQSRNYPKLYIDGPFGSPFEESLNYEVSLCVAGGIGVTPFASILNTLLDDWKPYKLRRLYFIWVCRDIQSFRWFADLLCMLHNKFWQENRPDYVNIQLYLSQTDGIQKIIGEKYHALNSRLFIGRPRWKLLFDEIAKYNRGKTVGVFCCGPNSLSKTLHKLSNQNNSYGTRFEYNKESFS
NADPH oxidase 2 (Homo sapiens), sequence (P04839 whole entry, looked up): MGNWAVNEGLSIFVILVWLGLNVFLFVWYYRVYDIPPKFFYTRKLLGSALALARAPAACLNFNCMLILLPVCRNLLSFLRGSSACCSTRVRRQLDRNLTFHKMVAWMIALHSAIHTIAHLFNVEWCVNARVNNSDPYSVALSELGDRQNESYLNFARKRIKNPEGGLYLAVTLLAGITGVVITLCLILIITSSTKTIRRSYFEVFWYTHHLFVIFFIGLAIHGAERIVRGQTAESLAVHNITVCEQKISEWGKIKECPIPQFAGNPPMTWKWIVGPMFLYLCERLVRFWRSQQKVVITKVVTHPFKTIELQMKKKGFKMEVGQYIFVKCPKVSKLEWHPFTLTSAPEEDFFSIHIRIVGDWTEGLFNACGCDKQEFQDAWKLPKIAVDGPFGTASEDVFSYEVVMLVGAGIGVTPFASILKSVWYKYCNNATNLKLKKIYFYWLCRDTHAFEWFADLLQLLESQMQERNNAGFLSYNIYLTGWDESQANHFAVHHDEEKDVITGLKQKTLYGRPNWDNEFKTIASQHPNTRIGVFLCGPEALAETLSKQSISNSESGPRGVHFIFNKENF
Streptavidin (Streptomyces avidinii), sequence (P22629 whole entry, looked up): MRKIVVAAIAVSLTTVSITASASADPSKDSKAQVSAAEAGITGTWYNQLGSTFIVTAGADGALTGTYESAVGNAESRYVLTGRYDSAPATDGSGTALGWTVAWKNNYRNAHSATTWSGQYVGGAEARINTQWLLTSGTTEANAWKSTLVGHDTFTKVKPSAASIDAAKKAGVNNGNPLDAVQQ

On to `C=C(COC)/C(=C/C[C@@H](OC(=O)c1ccncc1)c1ccccc1OCCO)c1cnc2ccccc2c1`, for which the composite z-score in [1] turned out to be 1.09; in test [6], 1.93; in [7], 0.0422; in the test with Torsin-1A (Homo sapiens) [8], 0.113; in the test with Torsin-1A (Homo sapiens) [9], 1.15; in test [10], 2.07. In test [12], the composite z-score was 0.333. Also, the z-score in test [2] is -3 (inactive); in test [3], 1.45 (inactive); in [4], 18.2 (active); in [5], 1.24 (inactive); in test [11], 0.588 (inactive); in [13], 25.7 (active). Besides, the z-score was 11.5 (active) in test [14]; 0.518 (inactive) in [15]; 1.09 (inactive) in test [16]; 0.261 in test [17]; 0.0701 (inactive) in test [18]; 0.217 (inactive) in test [19]. Besides, the z-score in [20] was -1.13.
Regarding `C[C@]1(C(=O)O)c2ccccc2C(=O)N(Cc2cc(C(F)(F)F)cc(C(F)(F)F)c2)[C@H]1c1ccc(CO)cc1`, the composite z-score in test [1] is 0.0785; in [6], 1.41; in test [7], 0.0227; with Torsin-1A (Homo sapiens) [8] it was -0.652; with Torsin-1A (Homo sapiens) [9], -0.113; in test [10] it was 1.64. Moreover, the composite z-score in [12] was -0.0479. Moreover, the z-score in test [2] was 0.104 (inactive); in test [3] it was -0.518 (inactive); in [4] it was 0.531 (inactive); in test [5] it was 0.165 (inactive); in [11], -0.485 (inactive); in [13] it was 1.8 (inactive). Moreover, the z-score in test [14] is 0.168 (inactive); in test [15], -0.173 (inactive); in test [16], 0.157 (inactive); in [17], -0.0892; in test [18] it was 0.803 (inactive); in test [19], 0.0284 (inactive). Moreover, in [20], the z-score was -0.714.
For the molecule `C[N+](C)(C)CCCC[C@@H]1NC(=O)[C@H]2C[C@@H](C(=O)O)[C@@H](c3ccc(O)cc3)N2C1=O`, the composite z-score in [1] was 0.0425; in [6] it was -0.206; in test [7], 0.0051; with Torsin-1A (Homo sapiens) [8], 0.049; with Torsin-1A (Homo sapiens) [9], 0.38; in [10], 1.22. This molecule registered a composite z-score in test [12] of 0.0437. In addition, the z-score is -0.497 (inactive) in test [2]; -1.19 (inactive) in test [3]; 0.285 (inactive) in test [4]; -0.744 (inactive) in test [5]; 1.03 (inactive) in [11]; 3.34 (inactive) in test [13]. Also, the z-score in test [14] is 1.17 (inactive); in test [15], -2.47 (inactive); in test [16], 0.302 (inactive); in [17], 1.2; in [18], -1.77 (inactive); in test [19], -1.23 (inactive). The z-score in test [20] was -0.411.
As for `CC(C)(C)OC(=O)CC[C@@]1(C(N)=O)N=C(c2ccc(OCCCO)cc2)O[C@@H]1c1ccccc1CN=[N+]=[N-]`, the composite z-score in [1] is 1.07; in [6], -0.0644; in [7], 0.278; in the test with Torsin-1A (Homo sapiens) [8], 0.612; with Torsin-1A (Homo sapiens) [9] it was 1.08; in test [10] it was -0.425. The composite z-score in test [12] was found to be 0.997. In addition, the z-score in test [2] was -0.57 (inactive); in test [3], 0.938 (inactive); in [4], 0.171 (inactive); in [5], 0.638 (inactive); in test [11] it was -0.216 (inactive); in [13] it was 23.4 (active). Besides, the z-score in test [14] was 5.68 (inactive); in test [15] it was -1.49 (inactive); in test [16], 0.739 (inactive); in test [17] it was 0.0301; in test [18], 1.11 (inactive); in [19] it was 1.09 (inactive). Also, the z-score in test [20] is 0.369.
As to `COC(=O)[C@@]1(Cc2ccc(F)cc2)[C@H]2c3cc(C(=O)N(C)C)n(Cc4ccsc4Br)c3C[C@H]2CN1C(=O)c1ccccc1`, the composite z-score in test [1] is 2.41; in [6], 1.66; in [7], 2.03; in the test with Torsin-1A (Homo sapiens) [8], -0.0698; with Torsin-1A (Homo sapiens) [9], 0.39; in [10] it was -0.635. Further, in test [12], the composite z-score stood at 1.06. Besides, the z-score in [2] was -1.49 (inactive); in [3] it was 0.00128 (inactive); in test [4], 1.73 (inactive); in test [5], -0.0932 (inactive); in test [11], -1.62 (inactive); in [13], 3.86 (inactive). The z-score in [14] was 0.413 (inactive); in test [15], 0.952 (inactive); in test [16], 0.765 (inactive); in [17], -0.155; in test [18], -2.09 (inactive); in test [19], -5.46 (inactive). Further, the z-score in [20] was -2.35.
